# Assay results as given in PubChem BioAssay (Tox21).
# A number with no mark means an inactive call. Records with an inconclusive call do not appear. Entries that show only a call come without a potency. The source made the active and inactive calls. Unless noted, calls come from the whole dose curve; as a rule, active = well fitted curve in the direction sought with a large enough effect in the repeat runs; inconclusive = weak or mixed curves; inactive = no such curve, though single readings can be large; an effect the other way counts as inactive or inconclusive.
# Assays:
# [1] = qHTS assay for small molecule agonists of the p53 signaling pathway - cell viability (AID 651633; calls by dose curve;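 note: p53RE-bla HCT reporter cells with a stable beta-lactamase p53 reporter; series mostly up to about 83 µM; nearly all actives have a fitted effect of over 30% in size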)
# In short: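 p53RE-bla cells, seeded at 4,000 per well and rested 5 h at 37 C/5% CO2, received compounds in DMSO for 16 h at 37 C. CellTiter-Glo was then added, and luminescence was read after 30 min at room temperature to gauge cytotoxicity.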
# [2] = qHTS assay for small molecules that induce genotoxicity in human embryonic kidney cells expressing luciferase-tagged ATAD5 - cell viability (AID 651634; calls by dose curve; note: nearly all actives have a fitted effect of over 25% in size)
# In short: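 After 15.5 hr incubation with compound at 37C, 5% CO2, HEK293T ATAD5-luciferase cells received CellTiter-Fluor reagent; fluorescence intensity was quantified following 30 min at 37C.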
# [3] = qHTS assay for small molecule disruptors of the mitochondrial membrane potential - cell viability (AID 720634; calls by dose curve;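 note: human HepG2 liver cancer cells; series mostly up to about 83 µM; nearly all actives have a fitted effect of over 20% in size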)
# In short: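 ATP-based luminescent viability readout (CellTiter-Glo, 30 min, room temperature) in HepG2 cells multiplexed with the m-MPI membrane potential dye; compound exposure lasted 1 hr at 37 C.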
# [4] = qHTS assay for small molecule disruptors of the mitochondrial membrane potential (AID 720635)
# In short: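 HepG2 cells (2,000/well) attached overnight at 37C, then took compound for 1 hr at 37C, 5% CO2. Mito-MPS dye was added for 30 min; fluorescence was read at 490/535 nm (monomers) and 540/590 nm (aggregates).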
# [5] = qHTS assay to test for compound auto fluorescence at 590 nm (red) in HepG2 cells (AID 720674)
# In short: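 Rose Bengal sodium served as the red fluorophore standard. HepG2 monolayers (overnight attachment, MEM with 10% FBS) were exposed to test compounds for 1 hr at 37 C and read at Ex 540/Em 590 nm.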
# [6] = qHTS assay to test for compound auto fluorescence at 535 nm (green) in HepG2 cells (AID 720675)
# [7] = qHTS assay to test for compound auto fluorescence at 460 nm (blue) in HEK293 cells (AID 720678)
# In short: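 Intrinsic compound fluorescence is recorded in live HEK293 cultures after overnight incubation at 37C, 5% CO2, using excitation 405 nm and emission 460 nm. Values are referenced to triamterene.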
# [8] = qHTS assay to test for compound auto fluorescence at 590 nm (red) in HEK293 cells (AID 720679)
# In short: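 Red autofluorescence, HEK293 cells: 2,000 cells/well; attach 4-5 hr 37C; add 23 nL cpd or DMSO; incubate o/n 37C 5% CO2; read Ex540/Em590; Rose Bengal sodium reference.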
# [9] = qHTS assay to test for compound auto fluorescence at 535 nm (green) in HEK293 cells (AID 720680)
# [10] = qHTS assay to test for compound auto fluorescence at 460 nm (blue) in HEK293 cell free culture (AID 720681)
# In short: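 Test compounds were pinned into cell-free culture medium (DMEM with 10% FBS) and fluorescence was read directly at Ex/Em 405/460 nm. Signals were expressed as fluorescence equivalents of triamterene, with DMSO vehicle as control.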
# [11] = qHTS assay to test for compound auto fluorescence at 535 nm (green) in HEK293 cell free culture (AID 720682)
# In short: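 Measurement is a direct plate read of green fluorescence (485 nm in, 535 nm out) after compound addition to serum-supplemented DMEM lacking cells, with fluorescein used to express intensities.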
# [12] = qHTS assay to test for compound auto fluorescence at 590 nm (red) in HEK293 cell free culture (AID 720683)
# In short: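 Tox21 10K library compounds were pinned into cell-free DMEM with 10% FBS and fluorescence was read at excitation 540 nm. Activity is expressed as Rose Bengal sodium equivalency.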
# [13] = qHTS assay to test for compound auto fluorescence at 460 nm (blue) in HepG2 cell free culture (AID 720685)
# In short: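 Cell-free plates of MEM plus 10% FBS received 23 nL compound or DMSO vehicle; blue-channel (405/460 nm) intensity scored against triamterene as reference fluorophore.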
# [14] = qHTS assay to test for compound auto fluorescence at 535 nm (green) in HepG2 cell free culture (AID 720686)
# [15] = qHTS assay to test for compound auto fluorescence at 460 nm (blue) in HepG2 cells (AID 720687)
# In short: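 Cells (2,000/well in MEM with 10% FBS) attached overnight at 37 C, then were exposed to compound or DMSO for 1 hr at 37 C, 5% CO2. Fluorescence read at Ex/Em 405/460 nm, expressed as triamterene-equivalent signal.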
# [16] = target: Glucocorticoid receptor (Homo sapiens) (UniProt P04150); test: qHTS assay to identify small molecule agonists of the glucocorticoid receptor (GR) signaling pathway (AID 720691; active = well fitted activation curve with a large enough effect in the signal ratio in the repeat runs, not every such curve was filed as active; the % refers to the signal ratio; note: potency is the fitted concentration of half-maximal effect)
# In short: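 Cells: GR-bla HeLa, endogenous GR with stably integrated GRE-beta-lactamase reporter. Treatment 18 h, 37 C, compounds delivered in DMSO. Detection via LiveBLAzer B/G FRET substrate, 2 h RT, fluorescence intensity.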
# [17] = target: Glucocorticoid receptor (Homo sapiens) (UniProt P04150); test: qHTS assay to identify small molecule antagonists of the glucocorticoid receptor (GR) signaling pathway (AID 720692; active = well fitted inhibition curve with a large enough effect in the signal ratio in the repeat runs, not every such curve was filed as active; the % refers to the signal ratio)
# In short: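 Quantitative HTS in antagonist format: HeLa cells expressing endogenous GR and a stably integrated GRE-bla reporter, stimulated with 5 nM dexamethasone (final) alongside test compounds for 18 h.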
# [18] = qHTS assay for small molecules that induce genotoxicity in human embryonic kidney cells expressing luciferase-tagged ATAD5 (AID 651632); note: nearly all actives have a fitted effect of over 15% in size
# In short: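 Quantitative HTS in HEK293T expressing luciferase-tagged ATAD5, whose levels rise upon DNA damage. Exposure ran 16 hr at 37C and 5% CO2, with luminescence read 30 min after Amplite addition at room temperature.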
# [19] = qHTS assay to test for compound auto fluorescence at 590 nm (red) in HepG2 cell free culture (AID 720684)
# In short: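 Ex 540 / Em 590 nm read of compound in cell-free MEM (10% FBS). Rose Bengal sodium reference.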
# Chain of Glucocorticoid receptor (Homo sapiens) (P04150 whole entry, looked up): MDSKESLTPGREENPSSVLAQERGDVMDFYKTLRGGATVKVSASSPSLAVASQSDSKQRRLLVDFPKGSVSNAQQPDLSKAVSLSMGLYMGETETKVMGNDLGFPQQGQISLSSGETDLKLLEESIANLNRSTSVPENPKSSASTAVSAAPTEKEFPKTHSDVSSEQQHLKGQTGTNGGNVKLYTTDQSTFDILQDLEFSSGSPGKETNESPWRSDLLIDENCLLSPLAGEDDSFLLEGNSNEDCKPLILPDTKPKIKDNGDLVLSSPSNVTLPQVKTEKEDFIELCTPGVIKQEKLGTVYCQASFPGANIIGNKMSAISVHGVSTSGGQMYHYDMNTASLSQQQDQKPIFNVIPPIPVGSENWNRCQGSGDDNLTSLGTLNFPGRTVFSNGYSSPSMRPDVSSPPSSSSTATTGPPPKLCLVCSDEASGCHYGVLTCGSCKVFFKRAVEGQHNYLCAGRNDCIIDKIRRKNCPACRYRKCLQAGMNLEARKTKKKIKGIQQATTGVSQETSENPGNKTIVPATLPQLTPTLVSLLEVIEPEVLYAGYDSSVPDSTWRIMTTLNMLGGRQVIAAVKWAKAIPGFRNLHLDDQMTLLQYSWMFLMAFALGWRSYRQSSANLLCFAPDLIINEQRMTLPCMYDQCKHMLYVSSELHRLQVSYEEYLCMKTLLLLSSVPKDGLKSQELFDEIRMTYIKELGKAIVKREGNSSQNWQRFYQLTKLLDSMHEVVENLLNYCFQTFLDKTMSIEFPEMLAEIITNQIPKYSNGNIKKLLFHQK
structure (smiles),measurement,setting,value
c1cc2ccc3ccc4ccc5cccc6c(c1)c2c3c4c56,"activity change, negative = cytotoxicity",[1],10.5% [at 3.63 µM]
same,"activity, negative = cytotoxicity",[2],31.3% [at 3.63 µM]
same,"activity change, negative = cytotoxicity",[3],7.58% [at 3.63 µM]
same,"ratio activity, negative = MMP loss",[4],16.7% [at 3.63 µM]
same,"fluorescence, relative to Rose Bengal",[5],0.113% [at 3.72 µM]
same,"fluorescence, % of fluorescein control",[6],0.0742% [at 3.72 µM]
same,"fluorescence, % of triamterene",[7],1.23% [at 3.72 µM]
same,"fluorescence, % of fluorescent control",[8],0.132% [at 3.72 µM]
same,"fluorescence, % of fluorescein",[9],-0.0268% [at 3.72 µM]
same,"fluorescence, % of fluorescent control",[10],1.22% [at 3.72 µM]
same,activity change,[11],0.0204% [at 3.72 µM]
same,"fluorescence, % of fluorescent control",[12],-0.0354% [at 3.72 µM]
same,"fluorescence, % of fluorescent control",[13],1.51% [at 3.72 µM]
same,"fluorescence, % of fluorescein control",[14],-0.0141% [at 3.72 µM]
same,"fluorescence, % of fluorescent control",[15],2.24% [at 3.72 µM]
same,Potency,[16],1950 nM (active)
same,"activity change, negative = inhibition",[17],4.22% [at 3.15 µM]
NNC(=O)CCCCC(=O)NN,Potency,[18],inactive
same,outcome,[1],inactive
same,outcome,[2],inactive
same,outcome,[3],inactive
same,outcome,[5],inactive
same,outcome,[6],inactive
same,outcome,[7],inactive
same,outcome,[8],inactive
same,outcome,[9],inactive
same,outcome,[10],inactive
same,outcome,[11],inactive
same,outcome,[12],inactive
same,outcome,[19],inactive
same,outcome,[13],inactive
same,outcome,[14],inactive
same,outcome,[15],inactive
same,Potency,[16],inactive
same,outcome,[17],inactive
CNC(C)=O,Potency,[18],inactive
same,outcome,[2],inactive
same,outcome,[3],inactive
same,outcome,[5],inactive
same,outcome,[6],inactive
same,outcome,[7],inactive
same,outcome,[8],inactive
same,outcome,[9],inactive
same,outcome,[10],inactive
same,outcome,[11],inactive
same,outcome,[12],inactive
same,outcome,[19],inactive
same,outcome,[13],inactive
same,outcome,[14],inactive
same,outcome,[15],inactive
same,Potency,[16],inactive
same,outcome,[17],inactive
CC(=O)OCC(=O)[C@@]1(O)CC[C@H]2[C@@H]3CCC4=CC(=O)C=C[C@]4(C)[C@H]3[C@@H](O)C[C@@]21C,Potency,[18],inactive
same,outcome,[1],inactive
same,outcome,[2],inactive
same,outcome,[3],inactive
same,outcome,[5],inactive
same,outcome,[6],inactive
same,outcome,[7],inactive
same,outcome,[8],inactive
same,outcome,[9],inactive
same,outcome,[10],inactive
same,outcome,[11],inactive
same,outcome,[12],inactive
same,outcome,[13],inactive
same,outcome,[14],inactive
same,outcome,[15],inactive
C=CCN(CC=C)CC=C,outcome,[1],inactive
same,outcome,[2],inactive
same,outcome,[3],inactive
same,outcome,[5],inactive
same,outcome,[6],inactive
same,outcome,[7],inactive
same,outcome,[8],inactive
same,outcome,[9],inactive
same,outcome,[10],inactive
same,outcome,[11],inactive
same,outcome,[12],inactive
same,outcome,[13],inactive
same,outcome,[14],inactive
same,outcome,[15],inactive
same,Potency,[16],inactive
same,outcome,[17],inactive
O=C1CC2(CCCC2)CC(=O)N1CCNCC1COc2ccccc2O1 (centres undefined),Potency,[18],inactive
same,outcome,[2],inactive
same,outcome,[3],inactive
same,outcome,[6],inactive
same,outcome,[7],inactive
same,outcome,[8],inactive
same,outcome,[9],inactive
same,outcome,[10],inactive
same,outcome,[11],inactive
same,outcome,[12],inactive
same,outcome,[19],inactive
same,outcome,[13],inactive
same,outcome,[14],inactive
same,outcome,[15],inactive
COC(=O)N/N=C/c1c[n+]([O-])c2ccccc2[n+]1[O-],outcome,[1],inactive
same,outcome,[2],inactive
same,outcome,[3],inactive
same,Potency,[4],inactive
same,outcome,[5],inactive
same,outcome,[6],inactive
same,outcome,[7],inactive
same,outcome,[8],inactive
same,outcome,[9],inactive
same,outcome,[10],inactive
same,outcome,[11],inactive
same,outcome,[12],inactive
same,outcome,[19],inactive
same,outcome,[13],inactive
same,outcome,[14],inactive
same,outcome,[15],inactive
N=C(N)S(=O)O,Potency,[18],inactive
same,outcome,[2],inactive
same,outcome,[3],inactive
same,Potency,[4],inactive
same,outcome,[5],inactive
same,outcome,[6],inactive
same,outcome,[7],inactive
same,outcome,[8],inactive
same,outcome,[9],inactive
same,outcome,[10],inactive
same,outcome,[11],inactive
same,outcome,[12],inactive
same,outcome,[19],inactive
same,outcome,[13],inactive
same,outcome,[14],inactive
same,outcome,[15],inactive
